{
  "source": "paper PMC11062922",
  "about": "(Nature Chemical Biology, 2023)",
  "design_in_all_cases": "species or system human, MV4-11 + K-562 + COLO205 + SK-N-BE2 + OVCAR-8",
  "key": {"CDK17": {"system": "CDK17", "conditions": "read-out: apparent Kd, n = 1"}, "STK16": {"system": "STK16", "conditions": "read-out: apparent Kd, n = 1"}, "STK3": {"system": "STK3", "conditions": "read-out: apparent Kd, n = 1"}, "TNIK": {"system": "TNIK", "conditions": "read-out: apparent Kd, n = 1"}, "ADCK1": {"system": "ADCK1", "conditions": "read-out: apparent Kd, n = 1"}, "CSNK1A1": {"system": "CSNK1A1", "conditions": "read-out: apparent Kd; compound concentrations:100 nM and 1000 nM (sheet 'Samples'); n = 1"}, "MAPK10": {"system": "MAPK10", "conditions": "read-out: apparent Kd, n = 1"}, "MAPK8": {"system": "MAPK8", "conditions": "read-out: apparent Kd, n = 1"}, "PHKG2": {"system": "PHKG2", "conditions": "read-out: apparent Kd; compound concentrations:100 nM and 1000 nM (sheet 'Samples'); n = 1"}, "RIOK2": {"system": "RIOK2", "conditions": "read-out: apparent Kd, n = 1"}, "ROCK2": {"system": "ROCK2", "conditions": "read-out: apparent Kd; compound concentrations:100 nM and 1000 nM (sheet 'Samples'); n = 1"}, "ABL2": {"system": "ABL2", "conditions": "read-out: apparent Kd; compound concentrations: 100 nM and 1000 nM (sheet 'Samples'), CATDS: 2.8713823072650399E-2; n = 1"}, "EPHA2": {"system": "EPHA2", "conditions": "read-out: apparent Kd; compound concentrations: 100 nM and 1000 nM (sheet 'Samples'), CATDS: 1.9884880942714601E-2; n = 1"}, "HCK": {"system": "HCK", "conditions": "read-out: apparent Kd; compound concentrations: 100 nM and 1000 nM (sheet 'Samples'), CATDS: 1.9651331650111199E-2; n = 1"}, "PTK6": {"system": "PTK6", "conditions": "read-out: apparent Kd; compound concentrations: 100 nM and 1000 nM (sheet 'Samples'), CATDS: 2.16089189660327E-2; n = 1"}, "SRC": {"system": "SRC", "conditions": "read-out: apparent Kd; compound concentrations: 100 nM and 1000 nM (sheet 'Samples'), CATDS: 2.0715769219535499E-2; n = 1"}, "CSNK1E": {"system": "CSNK1E", "conditions": "read-out: apparent Kd; compound concentrations: 100 nM and 1000 nM (sheet 'Samples'), CATDS: 7.3916034222461E-2; n = 1"}, "[1]": {"conditions": "compound concentrations:100 nM and 1000 nM (sheet 'Samples')"}},
  "note": "Like-named read-outs stand apart in the source and are kept apart here.",
  "data": [
    {"smiles": "CNCC#Cc1c(F)ccc2c1/C(=C/c1[nH]ccc1OC)C(=O)N2.Cl", "note": "[RO0281601-001]", "values": [
      {"measurement": "potency estimated from few doses", "setting": "CDK17; compound concentrations: 100 nM and 1000 nM (sheet 'Samples'), CATDS: 2.8122134627670499E-2", "value": 838, "unit": "nM"},
      {"measurement": "potency estimated from few doses", "setting": "STK16; compound concentrations: 100 nM and 1000 nM (sheet 'Samples'), CATDS: 2.5135483463970699E-2", "value": 1180, "unit": "nM"},
      {"measurement": "potency estimated from few doses", "setting": "STK3; compound concentrations: 100 nM and 1000 nM (sheet 'Samples'), CATDS: 2.2839730138462501E-2", "value": 1650, "unit": "nM"},
      {"measurement": "potency estimated from few doses", "setting": "TNIK; compound concentrations: 100 nM and 1000 nM (sheet 'Samples'), CATDS: 2.1303462940689799E-2", "value": 2180, "unit": "nM"}
    ]},
    {"smiles": "CN(C)CC(O)COc1ccc(Nc2nccc(-c3cnn4nc(N5CCOCC5)ccc34)n2)cc1", "note": "(stereo not shown) [GW767488X]", "values": [
      {"measurement": "potency estimated from few doses", "setting": "ADCK1; [1]", "value": 587, "unit": "nM"},
      {"measurement": "potency estimated from few doses", "setting": "CDK17; [1]", "value": 200, "unit": "nM"},
      {"measurement": "potency estimated from few doses", "setting": "CSNK1A1", "value": 1250, "unit": "nM"},
      {"measurement": "potency estimated from few doses", "setting": "MAPK10; [1]", "value": 107, "unit": "nM"},
      {"measurement": "potency estimated from few doses", "setting": "MAPK8; [1]", "value": 127, "unit": "nM"},
      {"measurement": "potency estimated from few doses", "setting": "PHKG2", "value": 2250, "unit": "nM"},
      {"measurement": "potency estimated from few doses", "setting": "RIOK2; [1]", "value": 206, "unit": "nM"},
      {"measurement": "potency estimated from few doses", "setting": "ROCK2", "value": 1440, "unit": "nM"},
      {"measurement": "potency estimated from few doses", "setting": "STK16; [1]", "value": 69.2, "unit": "nM"}
    ]},
    {"smiles": "COc1cc(Nc2nccc(-c3cnn4ncccc34)n2)cc(OC)c1", "note": "[GW801372X]", "values": [
      {"measurement": "potency estimated from few doses", "setting": "CDK17; compound concentrations: 100 nM and 1000 nM (sheet 'Samples'), CATDS: 1.7691642172044799E-2", "value": 1920, "unit": "nM"},
      {"measurement": "potency estimated from few doses", "setting": "MAPK10; compound concentrations: 100 nM and 1000 nM (sheet 'Samples'), CATDS: 2.5530057385415701E-2", "value": 532, "unit": "nM"},
      {"measurement": "potency estimated from few doses", "setting": "MAPK8; compound concentrations: 100 nM and 1000 nM (sheet 'Samples'), CATDS: 2.2830325415810902E-2", "value": 746, "unit": "nM"},
      {"measurement": "potency estimated from few doses", "setting": "RIOK2; compound concentrations: 100 nM and 1000 nM (sheet 'Samples'), CATDS: 1.79748800643771E-2", "value": 1790, "unit": "nM"},
      {"measurement": "potency estimated from few doses", "setting": "STK16; compound concentrations: 100 nM and 1000 nM (sheet 'Samples'), CATDS: 1.87533606847229E-2", "value": 1500, "unit": "nM"}
    ]},
    {"smiles": "COc1cc(Nc2nccc(N3CCC(NC(=O)c4cccc(NC(C)=O)c4)C3)n2)cc(OC)c1OC", "note": "(stereo not shown) [GSK1379754A]", "values": [
      {"measurement": "potency estimated from few doses", "setting": "ADCK1; compound concentrations: 100 nM and 1000 nM (sheet 'Samples'), CATDS: 8.2961514797517094E-2", "value": 1820, "unit": "nM"}
    ]},
    {"smiles": "Cc1ccccc1-n1ncc(C(=O)c2ccccc2)c1N", "note": "[RO1151248-000]", "values": [
      {"measurement": "potency estimated from few doses", "setting": "ABL2", "value": 630, "unit": "nM"},
      {"measurement": "potency estimated from few doses", "setting": "EPHA2", "value": 1440, "unit": "nM"},
      {"measurement": "potency estimated from few doses", "setting": "HCK", "value": 1480, "unit": "nM"},
      {"measurement": "potency estimated from few doses", "setting": "PTK6", "value": 1160, "unit": "nM"},
      {"measurement": "potency estimated from few doses", "setting": "SRC", "value": 1290, "unit": "nM"},
      {"measurement": "potency estimated from few doses", "setting": "STK16; compound concentrations: 100 nM and 1000 nM (sheet 'Samples'), CATDS: 1.8222125974055099E-2", "value": 1860, "unit": "nM"}
    ]},
    {"smiles": "CCn1c(-c2nonc2N)nc2c(C#CC(C)(C)O)nc(O[C@@H](CN)c3ccccc3)cc21.O=C(O)C(F)(F)F", "note": "[GSK1007102B]", "values": [
      {"measurement": "potency estimated from few doses", "setting": "ADCK1; [1]", "value": 788, "unit": "nM"},
      {"measurement": "potency estimated from few doses", "setting": "ROCK2", "value": 1670, "unit": "nM"}
    ]},
    {"smiles": "O=C(O)C(F)(F)F.O=c1[nH]ccc2nc(N[C@@H]3CCNC3)nc(Nc3cc(Cl)cc(Cl)c3)c12", "note": "[GSK2188764A]", "values": [
      {"measurement": "potency estimated from few doses", "setting": "ADCK1; [1]", "value": 1680, "unit": "nM"},
      {"measurement": "potency estimated from few doses", "setting": "PHKG2", "value": 786, "unit": "nM"},
      {"measurement": "potency estimated from few doses", "setting": "STK3; [1]", "value": 847, "unit": "nM"},
      {"measurement": "potency estimated from few doses", "setting": "TNIK; [1]", "value": 1270, "unit": "nM"}
    ]},
    {"smiles": "CN(c1ccc(NC(=O)NCCN2CCOCC2)cc1)c1ccnc(Nc2ccc(CS(C)(=O)=O)cc2)n1.Cl", "note": "[GW830365A]", "values": [
      {"measurement": "potency estimated from few doses", "setting": "ADCK1; compound concentrations: 100 nM and 1000 nM (sheet 'Samples'), CATDS: 4.75269778892356E-2", "value": 1550, "unit": "nM"}
    ]},
    {"smiles": "CCN(CC)Cc1ccc(Nc2nccc(-c3cnn4ncccc34)n2)cc1", "note": "[GW780056X]", "values": [
      {"measurement": "potency estimated from few doses", "setting": "ADCK1; compound concentrations: 100 nM and 1000 nM (sheet 'Samples'), CATDS: 2.0575256748511801E-2", "value": 1200, "unit": "nM"},
      {"measurement": "potency estimated from few doses", "setting": "CDK17; compound concentrations: 100 nM and 1000 nM (sheet 'Samples'), CATDS: 2.15986885679498E-2", "value": 1030, "unit": "nM"},
      {"measurement": "potency estimated from few doses", "setting": "CSNK1E", "value": 72.1, "unit": "nM"},
      {"measurement": "potency estimated from few doses", "setting": "MAPK10; compound concentrations: 100 nM and 1000 nM (sheet 'Samples'), CATDS: 3.1976328377255003E-2", "value": 371, "unit": "nM"},
      {"measurement": "potency estimated from few doses", "setting": "MAPK8; compound concentrations: 100 nM and 1000 nM (sheet 'Samples'), CATDS: 2.1413758236852699E-2", "value": 1050, "unit": "nM"}
    ]},
    {"smiles": "Cc1cccc(Nc2nc(N[C@H]3CCNC3)ncc2C(N)=O)c1.Cl", "note": "[GSK2197149A]", "values": [
      {"measurement": "potency estimated from few doses", "setting": "ADCK1; [1]", "value": 1560, "unit": "nM"},
      {"measurement": "potency estimated from few doses", "setting": "CSNK1A1", "value": 1560, "unit": "nM"},
      {"measurement": "potency estimated from few doses", "setting": "TNIK; [1]", "value": 1590, "unit": "nM"}
    ]}
  ]
}
